This excerpt belongs to a sample that is enriched for hits.
Integrin act MD = qHTS for Activators of Integrin-Mediated Alleviation for Muscular Dystrophy | Potency, µM (top dose mostly 38.3 µM), inactives show at the highest dose activation, usual class: activators | alpha7betagal myoblasts, beta-gal FDG fluorescence, 48 h | 0.064% of 350,000 active;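 further: potency means the concentration at half of the fitted maximal effect; 100% = response of the positive control SU9516; nearly all actives have a fitted effect of over 60% in size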
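alpha7betagal+/- myoblasts (passage 13, 250/well) treated 48 h at 37C with compounds at 1:260 dilution of DMSO stock. Lysed, then beta-galactosidase activity read as FDG fluorescence (ex 480/em 540) after 30 min, with pre-read for autofluorescence.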
Giardia kill = Small Molecules that selectively kill Giardia lamblia: qHTS; Giardia lamblia trophozoite viability; activity change, % at 7.66 µM, hits read low; 0.15% of 340,000 active; in the data active means activity change below about -80%; inconclusive means between about -30% and that limit;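 further: parasites exposed to compound for two days anaerobically before the ATP read; on the % scale 0 is the no-effect control and ±100 the full control effect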
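Giardia trophozoites, 100 cells per well, were exposed to compounds for 48 hrs at 37 deg C under anaerobic conditions; viability was then read as ATP content by bioluminescence after 15-30 min at room temperature.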
VP16 counter = VP16 counterscreen qHTS for inhibitors of ROR gamma transcriptional activity. Drosophila S2 Gal4-VP16 UAS-luciferase, luminescence, 20 h. Potency, µM (top dose mostly 53.6 µM), inactives show top-dose activity, negative = inhibition, actives largely listed as inhibitors. 3.5% of 310,000 active. AID 2546, 2010;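 further: Gal4-VP16 expression switched on by copper sulfate through the metallothionein promoter; potency means the concentration at half of the fitted maximal effect; on the % scale 0 is the no-effect control and ±100 the full control effect; nearly all actives have a fitted effect of over 50% in size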
RORgamma inh = qHTS for inhibitors of ROR gamma transcriptional activity; 5.4% of 310,000 active; Nuclear receptor ROR-gamma (Mus musculus), P51450; Potency, µM (series often up to 53.6 µM), for inactives: at the highest dose activity change, negative = inhibition, actives largely listed as inhibitors; AID 2551, 2010; Drosophila S2 Gal4-RORgamma UAS-luciferase reporter, 20 h; further: potency means the concentration at half of the fitted maximal effect; on the % scale 0 is the no-effect control and ±100 the full control effect; nearly all actives have a fitted effect of over 60% in size
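Drosophila Schneider cells stably carrying a metallothionein-driven Gal4 DBD–ROR gamma fusion and a UAS-Photinus luciferase reporter were exposed to compound for 1 hr, then induced with copper sulfate (700 uM final) for 20 hr at ambient temperature before luminescence reading.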
ERG Ets-DNA blk = qHTS for Small Molecule Inhibitors of the ERG Ets/DNA interaction | Transcriptional regulator ERG (Homo sapiens), P11308 | fluorescence polarization, His-ERG Ets domain / labelled DNA | Potency, µM (highest dose often 76.9 µM), for inactives: at the highest dose FP activity, negative = inhibition, usual class: inhibitors | 0.028% of 370,000 active | AID 624246, 2012; active means well fitted inhibition curve with a large enough effect in the polarisation, with a control signal flat; inconclusive means small, poorly fitted or top-dose-only effect, or effect the other way, or a change in a side signal; inactive means no such curve, though single readings can be large or run the other way; the % refers to the polarisation;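 further: polarization taken with two DNA probes labelled with fluorescein and Texas red; potency means the concentration at half of the fitted maximal effect; % of control where 0% means no effect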
Target sequence (P11308 whole entry, looked up, the tested form may be a part): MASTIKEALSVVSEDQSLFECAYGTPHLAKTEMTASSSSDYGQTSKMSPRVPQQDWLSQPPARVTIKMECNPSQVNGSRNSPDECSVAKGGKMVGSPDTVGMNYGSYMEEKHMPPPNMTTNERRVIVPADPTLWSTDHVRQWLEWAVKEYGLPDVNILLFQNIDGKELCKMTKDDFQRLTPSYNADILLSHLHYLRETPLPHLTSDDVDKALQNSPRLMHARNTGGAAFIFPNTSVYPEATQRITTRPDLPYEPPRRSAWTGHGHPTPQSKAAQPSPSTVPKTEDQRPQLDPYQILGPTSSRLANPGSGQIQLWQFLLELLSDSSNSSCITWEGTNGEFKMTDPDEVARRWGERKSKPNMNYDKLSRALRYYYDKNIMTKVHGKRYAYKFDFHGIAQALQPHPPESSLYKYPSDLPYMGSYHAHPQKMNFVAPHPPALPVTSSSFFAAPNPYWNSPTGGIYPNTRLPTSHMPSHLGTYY
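His-tagged ERG Ets domain (1 uM in the protein solution; 300mM KCl, 50mM Tris-HCl, 1mM EDTA, 1mM DTT, pH 7.5) received compound, then a probe mix of 5 nM fluorescein-DNA and 100nM Texas-615-DNA. Fluorescence polarization was read for both dyes.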
Starred values were filed as active, the others as inactive; ? = inconclusive; · = no result given; [ ] = another dose, or the depositor's remark. Unless noted, the call rests on the fitted dose curve; in most records, active means well fitted curve in the direction sought with a large enough effect; inconclusive means small, poorly fitted or top-dose-only effect, or another doubt; inactive means no such curve, though single readings can be large; an effect the other way counts as inactive or inconclusive.

SMILES	Integrin act MD	Giardia kill	VP16 counter	RORgamma inh	ERG Ets-DNA blk
O=C(Nc1nc2c(Br)cccc2s1)C1CC1	0.6%	-9.3	1.8%	28.1%	6.7%
CCOC(=O)c1ccc(NC(=O)c2nc[nH]c2C(=O)N[C@@H](C)C(=O)OC(C)(C)C)cc1	14.4%	-2.1	-4.0%	?	-7.9%
CC1=C(C(=O)Nc2ccccc2)C(c2cccs2)NC(=O)N1 (stereo not drawn)	-33.6%	-10.2	-4.5%	10.2%	-6.0%
O=C(CCc1nnc2ccc(NCc3ccccc3)nn12)NC1CCCC1	-12.5%	-5.1	-3.0%	-13.3%	5.7%
COc1ccc(C(=O)N/N=C/c2ccc(OC)c(COc3ccc(F)cc3)c2)cc1	-3.5%	2.2	-10.4%	-20.2%	-11.1%
COc1cccc(OC)c1C(=O)NC(=S)N1CCOCC1	12.6%	-10.4	4.3%	-1.2%	4.1%
NNC(=O)COc1cccc(C(F)(F)F)c1	11.2%	-25.1	-0.5%	8.91µM*	0.7%
CCOC(=O)c1ccccc1NC(=O)Cn1ccn2nc(-c3ccc(OCC)cc3)cc2c1=O	·	·	·	·	-11.7%
C=CCNC(=O)CSCc1ccc(Br)cc1	-79.7%	17.7	-9.9%	36.5%	6.0%
CCOc1cc(C(=O)N[C@@H](C)C(=O)N2CCC3(CC2)NCCc2[nH]cnc23)cc(OCC)c1OCC	17.0%	-18.3	-4.0%	12.1%	9.1%
CN(C)NC(=S)NC(=O)C12CC3CC(CC(C3)C1)C2	11.9%	6.2	2.82µM*	1µM*	2.1%
CCOC(=O)CSc1n[nH]c(NC(=O)c2cccc(C(F)(F)F)c2)n1	-15.8%[7.66 µM]	-15.5	-6.7%	19.8%	-9.7%
COc1ccc(CNC(=O)C(C)N(Cc2ccccc2OC)C(=O)c2snc(C(N)=O)c2N)cc1 (stereo not drawn)	-4.1%	-1.1	24.2%	10µM*	4.4%
CC(Sc1nnc(-c2ccc(Cl)cc2Cl)n1Cc1ccccc1)C(=O)Nc1nccs1 (stereo not drawn)	-29.0%	0.1	-21.4%	11.2µM*	-10.3%
COc1ccccc1N(/N=C1\Sc2ccccc2C1=O)C(C)=O	?	-24.2	?	8.91µM*	0.4%
COc1ccccc1N1CCN(Cc2ccc(O)c3ncccc23)CC1	-63.6%	41.1	?	0.501µM*	6.9%
COc1ccc(NC(=O)NCc2ccccn2)cc1OC	-2.7%	-10.5	4.1%	-40.8%	1.6%
COc1ccc(-c2ncncc2-c2ccccc2)c(O)c1	?	3.7	-1.5%	-20.1%	1.3%
Clc1ccc(CSc2nnc(Cn3cnc4ccccc43)o2)cc1	-6.3%	9.8	15.8µM*	5.9%	7.1%
C=CCSc1nc2ccccc2n1C(=O)/C=C/c1cc(OC)c(OC)c(OC)c1	-11.6%	3.6	5.01µM*	3.55µM*	2.2%
CCOc1ccc(/C=N/Nc2ccccn2)cc1OC	-17.3%	-8.1	?	10µM*	13.1%
O=S(=O)(c1ccc(C(F)(F)F)cc1)N1CCN(c2nc(-c3cccs3)nc3ccccc23)CC1	·	3.2	·	·	·
COc1ccc(-c2cnnc(N/N=C/c3ccc(O)c(O)c3)n2)cc1	3.1%	16.9	8.91µM*	?	-1.6%
Cc1cc(C(=O)O)cc(S(=O)(=O)NNC(=O)c2cccs2)c1C	-16.4%	-10.0	-6.3%	-13.1%	2.4%
CCN(CC)C(=O)COc1ccc(/C=N/NC(=O)c2cc(-c3ccccc3OC)nc3ccccc23)cc1OC	9.7%	-16.8	·	·	-1.5%
SMILES	Integrin act MD	Giardia kill	VP16 counter	RORgamma inh	ERG Ets-DNA blk
Cc1ccc(NC(=O)Cn2c(=O)oc3cc(S(=O)(=O)N4CCCCC4)ccc32)c(Cl)c1	·	·	·	·	1.4%
CCSc1nnc(NC(=O)c2ccc3ccccc3n2)s1	-42.5%	7.5	0.708µM*	1µM*	2.5%
CCOc1ccc(C(=O)c2cc([N+](=O)[O-])ccc2Cl)cc1	-38.7%	-9.3	2.9%	-0.3%	-12.4%
CN(CCO)c1cc(Sc2nc3ccccc3s2)c2nonc2c1[N+](=O)[O-]	-42.9%[7.66 µM]	0.6	12.6µM*	11.2µM*	-6.0%
C[C@@H]1C[C@H]2[C@H]3C[C@@H](F)C4=CC(=O)C=C[C@]4(C)[C@@]3(Cl)[C@@H](O)C[C@@]2(C)[C@@H]1C(=O)COC(=O)C(C)(C)C	·	·	-12.1%[17 µM]	-15.9%[16.9 µM]	·
CC(C)Oc1ccc(CNC(=O)c2cnc3sc(N4CCCCCC4)nn3c2=O)cc1	·	·	·	·	-4.5%
S=c1[nH]ccn1-c1ccccc1Cl	?	-1.3	-14.4%	?	67.3%
O=C(O)c1ccc(/C=N/NC(=O)c2cc3ccccc3cc2O)cc1	-1.9%	-14.6	·	·	1.4%
Clc1ccccc1OCCCn1ccnc1	2.7%	-21.1	2.6%	-30.4%	-18.2%
COc1ccccc1/C=C1\SC(=S)N(CCC(=O)NCCc2ccc(O)cc2)C1=O	0.0%	3.1	-13.1%	2.0%	8.5%
CCSc1nnc(NC(=O)CSc2nnc(CNC(=O)c3cc(OC)c(OC)c(OC)c3)o2)s1	-9.3%	3.3	?	15.8µM*	12.3%
COc1c(Br)cc(/C=N/n2c(-c3ccccc3)n[nH]c2=S)c(O)c1Br	-38.5%	-20.3	?	12.6µM*	24.3%
CN(C)CCNC(=O)/C(=C/c1ccc(-c2cccc(Cl)c2)o1)NC(=O)c1ccccc1	-4.8%	-25.9	?	3.16µM*	1.5%
S=c1[nH]nc(-c2ccncc2)n1/N=C/C=C/c1ccccc1	-9.3%	2.5	-4.9%	2.82µM*	11.0%
O=C(COc1cc2oc(=O)c3c(c2cc1Cl)CCC3)NCC1CCC(C(=O)O)CC1 (stereo not drawn)	?	-2.4	-4.1%	18.8%	1.8%
C/C(=N/NC(=O)c1cc(O)c(O)c(O)c1)c1ccc([N+](=O)[O-])cc1	-5.6%	-15.7	-6.0%	-16.1%	3.0%
COc1ccc(C2=NN(CCC(=O)NCCc3ccccc3)C(=O)CC2)cc1	·	·	·	·	5.7%
FC(F)(F)c1ccc2c(c1)N1CCCC1CN2 (stereo not drawn)	-14.5%	-87.1*	-8.0%	7.2%	-8.6%
Cc1nn(C)cc1/C=N/NC(=S)Nc1ccccc1	17.1%[7.66 µM]	6.0	2.24µM*	0.891µM*	3.4%

Screening results deposited in PubChem BioAssay by National Center for Advancing Translational Sciences (NCATS).
